Shown are actives, neighbours in structure and some others; about 4% of the full set was active somewhere.
CF NFkB inh: blocks PAF-induced NF-kB reporter in cystic fibrosis cells | KKLEB NF-kB-GFP reporter, GFP fluorescence overnight | inhibition, % at 5 µM | hit rate 0.86% among 360,000;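 active = at least 50% inhibition at 5 µM, scaled per plate between neutral and stimulator controls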;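 note: PAF is a Pseudomonas aeruginosa culture filtrate used as stimulus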
TWEAK Fn14 block: TWEAK-Fn14 signaling inhibition; TWEAK-stimulated Fn14 reporter cells, luciferase luminescence, 8 h; inhibition, % at 10 µM; hit rate 2% among 360,000; AID 1159606; in the data active = inhibition above about 50%
TROY NFkB inh: TROY signaling inhibition; hit rate 0.98% among 360,000; AID 1347056; Q293 LMP1-TROYcd NF-kB luciferase reporter, 4 h; inhibition, % at 10 µM;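 active = compounds whose plate-normalised and pattern-corrected inhibition of the luciferase reporter signal at the single screening dose is 50% or more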
Peg3 promoter: inhibitors of Peg3 promoter. hit rate 1.7% among 360,000. AID 588405. inhibition, % at 20 µM. HeLa PEG-Prom luciferase reporter, luminescence, overnight;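 active = inhibition of at least 50% at 20 µM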
HIF-2a inh: HIF-2a inhibition | 786-0 RCC cells HIF-2a reporter, luciferase luminescence, overnight | inhibition, % at 18.8 µM | hit rate 0.72% among 360,000;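 active = inhibition of the luminescence signal of 40% or more relative to plate controls, in a single-dose primary screen at 18.75 µM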
KKLEB cytotox: counter-screen for CF NF-kB inhibitors: cytotoxicity; KKLEB CF airway cells viability, ATPlite luminescence, overnight; stronger effect = lower value; cells stimulated with P. aeruginosa culture filtrate; activity change (cytotoxicity), % at 5 µM; hit rate 0.36% among 360,000;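 active = corrected activity change at or below -50% at 5 µM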
Of the large screens only hits and unclear results are named; the others gave an inactive call.

COc1cccc(C(c2nnnn2-c2ccc3c(c2)OCCO3)N2CCC(n3c(=O)[nH]c4ccccc43)CC2)c1OC (stereo not given)	CF NFkB inh 85.3, KKLEB cytotox -90.5
CCc1cc(=O)oc2cc(OCC(=O)N3C[C@H]4C[C@@H](C3)c3cccc(=O)n3C4)ccc12	none
Cn1ncc(Cl)c1C(=O)N1CCC2(CC1)OCCO2	none
O=C1NC(=S)NC(=O)C1=Cc1ccc(Br)s1	HIF-2a inh 79.0
CC1=CC(C)C(COC(N)=O)(COC(N)=O)C(C)C1 (stereo not given)	none
COC(=O)C1=C(c2ccc(-c3ccccc3)c(F)c2)C[C@@H]2CC[C@H]1N2C(=O)N1CCc2cc(OC)c(OC)cc2C1	none
Cc1csc(=N)n1Cc1ccccc1	none
C=CCN1C(=O)NC(=O)/C(=C/C=C/c2ccccc2)C1=O	none
CC1=CC(C)CC(C)OC(=O)CC(c2ccc(O)cc2)NC(=O)C(Cc2c(Br)[nH]c3ccccc23)N(C)C(=O)C(C)NC(=O)C(C)C1 (stereo not given)	CF NFkB inh 91, TROY NFkB inh 70, Peg3 promoter 76, KKLEB cytotox -81
Fc1ccccc1CCNCc1ccccc1	none
CN1CCN(Cc2nnc3n2-c2ccc(Cl)cc2C(c2ccccc2)=NC3)CC1	none
CCOc1cccc(CNCCc2c(C)[nH]c3ccc(OC(F)(F)F)cc23)c1O	Peg3 promoter 107.0
CS(=O)(=O)c1ccc(C2=C(CNC(=O)c3nccs3)[C@H]3CC[C@@H](C2)N3Cc2ccccc2)cc1	none
CN1C(=O)C(C)(C2=CCCCC2)C(=O)NC1=S (stereo not given)	Peg3 promoter 92.7
COc1cc(C2c3cc4c(cc3CC3COC(=O)C32)OCO4)cc(OC)c1OC (stereo not given)	none
CCOC(=O)[C@]12Cc3cc4ccccc4cc3[C@H]1N(Cc1ccccc1)C(=O)c1ccccc12	TWEAK Fn14 block 68.3 (no result: CF NFkB inh, Peg3 promoter, KKLEB cytotox)
O=C(C1CCCN(c2nnc(-n3cccc3)s2)C1)N1CCC2(CC1)OCCO2 (stereo not given)	TWEAK Fn14 block 74.4 (no result: TROY NFkB inh)
Cc1[nH]c2ccc(OC(F)(F)F)cc2c1CCNCc1ccc(Cl)cc1	Peg3 promoter 111.2
Cc1nn(Cc2ccccc2)c(C)c1C(=O)OCC(=O)Nc1ccccc1SCC#N	none
CN(CCc1ccccc1)Cc1c[nH]c2ccccc12	Peg3 promoter 68.5
C=CC[N+]1(C)CC[C@]23c4c5ccc(O)c4O[C@H]2C(=O)CC[C@@]3(O)[C@H]1C5 (stereo not given in full)	none
C=C1[C@@H](C)[C@H]2[C@H](Cc3ccccc3)NC(=O)[C@]23OC(=O)/C=C/[C@H](O)CCC[C@@H](C)C/C=C/[C@H]3[C@@H]1O	CF NFkB inh 81, Peg3 promoter 64
CCC1(c2cccc(O)c2)CCCCN(C)C1 (stereo not given)	none
Cc1cc(C)cc(N2C(=O)NC(=O)/C(=C\c3cccn3-c3ccccc3)C2=O)c1	TWEAK Fn14 block 66, Peg3 promoter 75, HIF-2a inh 43
COc1ccc(Cn2c(N)c(C(=O)NCc3ccco3)c3nc4ccccc4nc32)cc1	TROY NFkB inh 69.1
O=c1[nH]c(=O)n(-c2ccccc2F)c(O)c1/C=C1\C=Nc2ccccc21	TWEAK Fn14 block 54.2
COC(=O)C1=C(c2ccc(-c3ccccc3)c(F)c2)C[C@@H]2CC[C@H]1N2C(=O)NCc1cccc2ccccc12	none
CC(C)(O)C(=O)Nc1ccc([N+](=O)[O-])c(C(F)(F)F)c1	none
Cc1ccc(-c2cc(-c3ccc(C)cc3)[n+](-c3ccc(C(=O)[O-])cc3)c(-c3ccc(C)cc3)c2)cc1	none
CCC(c1nnnn1Cc1ccccc1)N1CCC2(CC1)C(=O)NCN2c1ccccc1 (stereo not given)	none
Cc1ccc2[nH]c(C)c(CCNCc3ccco3)c2c1	none
O=c1cc(CN2CCNCC2)nc2sccn12	none
COc1cc2c3cc1Oc1c(OC)c(OC)cc4c1[C@H](Cc1ccc(cc1)Oc1cc(ccc1O)C[C@H]3N(C)CC2)N(C)CC4	Peg3 promoter 70.2
CC1CC(C)(O)CC(C(O)CC2CC(=O)NC(=O)C2)C1=O (stereo not given)	CF NFkB inh 91, TWEAK Fn14 block 98, TROY NFkB inh 80, Peg3 promoter 96, HIF-2a inh 55
CCOC(=O)[C@]12Cc3cc(C)ccc3[C@H]1N(CCC(=O)OC)C(=O)c1cc(OC)ccc12	none (no result: CF NFkB inh, Peg3 promoter, KKLEB cytotox)
CCC(=O)[C@@H](C)[C@@H](O)[C@H](C)C[C@@H](C)C1OC(=O)C[C@@]2(O)CC=C(C)C(O2)C(C)=CCCC[C@H](O[C@H]2C[C@@H](OC(N)=O)[C@H](O)[C@@H](C)O2)C=C[C@H](C)C[C@H]1C (stereo not given in full)	TWEAK Fn14 block 88.9 (no result: CF NFkB inh, Peg3 promoter, KKLEB cytotox)
COc1ccc(N2C(=O)CC(N3CCC(n4c(=O)[nH]c5ccccc54)CC3)C2=O)cc1 (stereo not given)	none
CCC(C)NC(=O)c1c(N)n(Cc2ccc3c(c2)OCO3)c2nc3ccccc3nc12 (stereo not given)	TROY NFkB inh 57.2
CCOP(=O)(NC(C)C)Oc1ccc(SC)c(C)c1 (stereo not given)	none
Cc1cccc(-n2c(/C=C/c3ccc([N+](=O)[O-])o3)nc3ccccc3c2=O)c1	TWEAK Fn14 block 94.6, Peg3 promoter 85.7
Cc1cc(C)cc(N2C(=O)NC(=O)/C(=C/c3cccn3-c3ccc(Cl)cc3)C2=O)c1	CF NFkB inh 61, TWEAK Fn14 block 104, TROY NFkB inh 69, Peg3 promoter 99, HIF-2a inh 43
COc1cc2c(cc1OC)-c1c3c(cc4c1[C@@H](C2)N(C)CC4)OCO3	Peg3 promoter 60.6
CCCCCn1c(NC(=O)c2ccco2)c(C(=O)OCC)c2nc3ccccc3nc21	TWEAK Fn14 block 81, TROY NFkB inh 62
Cc1ccc(NC(=O)c2cc(-c3ccccc3)n(CCCN3CCOCC3)c2C)cc1	none
CCOC(=O)[C@]12Cc3cc4ccccc4cc3[C@H]1N(Cc1ccccc1)C(=O)c1cc(OC)ccc12	TWEAK Fn14 block 56.3 (no result: CF NFkB inh, Peg3 promoter, KKLEB cytotox)
O=C(NCc1cccnc1)Nc1ccc([N+](=O)[O-])cc1	none
Clc1ccc2sc(C3CCNCC3)nc2c1	none
Cc1cccc(Cn2cc(C=O)c3ccccc32)c1	Peg3 promoter 68.8
c1ccc2c(N3CCNCC3)cccc2c1	none
CCC(c1nnnn1Cc1ccccc1)N1CCC(n2c(=O)[nH]c3ccccc32)CC1 (stereo not given)	CF NFkB inh 99, Peg3 promoter 75, KKLEB cytotox -71
C[C@]12CCC3C(CC[C@H]4C[C@@H](O)CC[C@]34C)C1CC[C@@H]2OC(=O)[C@H](N)CCCCN (stereo not given in full)	Peg3 promoter 87
C=C1C(=O)O[C@@H]2C[C@@H](C)[C@H]3C=CC(=O)[C@]3(O)C[C@@H]12	none
C[N+](C)(C)CC#CCOC(=O)Nc1cccc(Cl)c1	Peg3 promoter 84.4
Cc1ccc(OP2(=O)Nc3cc(C)c(C)cc3S2)cc1 (stereo not given)	TWEAK Fn14 block 64.7

Bioassay records (PubChem)
